In the library only some 2.4% were active in any assay of this set; here they are far more common.
CHT block: inhibitors of human choline transporter CHT; High affinity choline transporter 1 (Homo sapiens), Q9GZV3; CHT-expressing cells, membrane potential dye, choline response; hits give low values; B-score at 10 µM; 310,000 compounds, 0.86% hits; AID 488975, 2010;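 active = B-score over 3 SD under the library average, and starting fluorescence ratio not unusually high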;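 note: choline stimulus applied at its EC90 after an EC20 pre-addition; B-score computed on integrated fluorescence ratio after choline addition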
CHT PAM: CHT positive allosteric modulators, primary screen, cell-based, membrane potential dye, choline EC20; AID 488977, 2010; B-score at 10 µM; High affinity choline transporter 1 (Homo sapiens), Q9GZV3; 310,000 compounds, 0.49% hits; CHT-expressing cells; hits give high values; LV-AA mutant CHT in HEK293 cells;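 active = initial fluorescence not abnormally high and integrated response B-score, plate-corrected, over 3 SD above library mean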
TMEM16A inh: TMEM16A chloride channel inhibitors, primary screen, cell-based, HTS; Anoctamin-1 (Mus musculus), Q8BHY3; HEK293 TMEM16A/YFP iodide influx fluorescence, ionomycin; normalized B-score (activity score, 25-100; higher = stronger inhibition) at 10 µM; 310,000 compounds, 1.2% hits;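 active = ratio plate-corrected score three or more library SD toward inhibition, starting fluorescence score within five deviations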;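 note: score derived from kinetic fluorescence span divided by baseline fluorescence per well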
TMEM16A act: TMEM16A chloride channel activators or potentiators, primary screen, cell-based, HTS | HEK293 TMEM16A/YFP-H148Q/I152L, iodide quench fluorescence; hits give low values | 340,000 compounds, 0.3% hits | B-score at 10 µM | Anoctamin-1 (Mus musculus), Q8BHY3;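 active = fluorescence-ratio B-score plate-corrected deviation score at least 3 library SD below zero, with starting fluorescence score within 5 deviations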;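 note: channel opened by trigger with iodide after compound preincubation; score built on the fluorescence ratio of max minus min over baseline; more negative score means more quench and so TMEM16A activation or potentiation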
TMEM16A reconf: TMEM16A chloride channel inhibitors, confirmation, cell-based, re-confirmation; HEK293 TMEM16A/YFP-H148Q, iodide quench fluorescence; ionomycin added to raise cell calcium; shares compounds with TMEM16A inh; inhibition, % at 10 µM; 2,300 compounds, 39% hits; AID 652189, 2013;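 active = mean duplicate percent inhibition, scaled so buffer wells are 0 and the reference blocker 100, over three buffer SD above buffer mean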
TMEM16A Ca cntr: calcium mobilization in TMEM16A/YFP HEK293 cells, confirmation, counter-screen for TMEM16A inhibitor project; shares compounds with TMEM16A inh; Fluo4 calcium mobilization; calcium response (% of ionomycin), % at 10 µM; 2,300 compounds, 2% hits;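 active = duplicate-averaged calcium signal over 20% of the ionomycin maximum, relative to buffer baseline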;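 note: each well's signal is peak minus trough fluorescence divided by its pre-addition baseline; 0% = buffer wells and 100% = ionomycin wells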
YFP-HEK293 quench: iodide YFP quench changes in parental YFP-HEK293, counter-screen for TMEM16A inhibitor project, cell-based | shares compounds with TMEM16A inh | ionomycin | YFP ratio F(max-min)/F0 at 10 µM | 2,300 tested, under 10 active | AID 652233, 2013;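 active = yellow fluorescent protein signal ratio exceeding the buffer control mean by over 5 SD of those controls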;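 note: ratio is mean of duplicate wells from kinetic YFP trace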
ClC-1 rat inh: ClC-1 chloride channel inhibition, selectivity assay for TMEM16A inhibitor project, cell-based, voltage-dependent ClC-1; shares compounds with TMEM16A inh; CHO ClC-1-YFP, iodide influx fluorescence quench; iodide control reads 0, buffer control 100; ratio percent, % at 10 µM; 2,300 tested, under 10 active; AID 652236, 2013;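 active = duplicate-mean ratio percent above the mean of iodide-only control wells, which defines zero, plus 5 of their SD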;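 note: higher percent means stronger block of ClC-1 iodide influx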
* marks the source's active call; other numbers are inactive results; i = inactive; x = no result shown.

SMILES	CHT block	CHT PAM	TMEM16A inh	TMEM16A act	TMEM16A reconf	TMEM16A Ca cntr	YFP-HEK293 quench	ClC-1 rat inh
O=C(COC(=O)c1cc(Br)ccc1O)NC12CC3CC(CC(C3)C1)C2	x	x	x	i	x	x	x	x
COc1ccc(CN2C(=O)c3cccnc3C2=O)cc1S(=O)(=O)N1CCOc2ccc(Cl)cc21	i	i	i	i	x	x	x	x
COc1ccc2oc3cc(C)[n+]([O-])c(-c4ccc(Br)cc4)c3c2c1	i	i	25*	i	21.5%*	i	-1.3	-11.5
COc1cc(C(=O)OCC(=O)N(C)C)cc(NC(=O)c2ccco2)c1OC	i	i	100*	i	i	i	-0.979	-7.5
CC(OC(=O)c1ccc(O)cc1)C(=O)Nc1cc(C(F)(F)F)ccc1Cl (stereo unspecified)	i	i	25*	i	58.0%*	i	-0.936	-17.5
C#CCOCCOCCOCCNc1nc(N2CCN(C(=O)[C@H](CCCN=C(N)N)n3cc(C(N)[C@@H](C)CC)nn3)CC2)nc(N2CCN(C(=O)[C@H](CCCCN)n3cc([C@@H](N)CC(N)=O)nn3)CC2)n1 (stereo partly specified)	x	x	x	i	x	x	x	x
Cc1ccc(S(=O)(=O)CCC(=O)OCc2nnc(-c3ccc([N+](=O)[O-])cc3)o2)cc1	x	x	x	i	x	x	x	x
FC(F)(F)c1nnc(Nc2ccc(Cl)cc2)s1	i	i	i	i	x	x	x	x
Cc1ccc(S(=O)(=O)Cc2ccc(C(=O)N3CCN(c4ccccn4)CC3)o2)cc1	i	i	i	i	x	x	x	x
COc1ccc2cc([C@H](C)C(=O)N(C)Cc3ccccc3N3CCCC3)ccc2c1	i	i	i	i	22.5%*	i	-0.902	3.0
O=C(N/N=C/c1cccnc1)C(=O)N1CCCCCC1	i	i	i	i	x	x	x	x
CC(C)CCC(CCNCc1ccccn1)c1ccc2c(c1)OCO2 (stereo unspecified)	i	i	i	i	x	x	x	x
O=C(Nc1ccn(-c2ccccc2)n1)c1ccc(S(=O)(=O)N2CCCCCC2)cc1	i	i	25*	i	i	i	-1.23	-7.0
N#CCSc1nnc(COc2cccc3ccccc23)n1-c1ccccc1	i	i	25*	i	i	i	-1.05	-13.0
CCCCCCCSc1nnc(-c2ccccc2N)c(=O)[nH]1	i	i	i	i	x	x	x	x
COc1ccc(/C(O)=C/C(=O)C(=O)NNC(=O)C(O)(c2ccccc2)c2ccccc2)cc1	i	i	100*	-10.1*	20.5%*	i	-1.4	0.0
CCOc1ccc(-n2c(=S)sc3c(=O)[nH]c(SCC(=O)C(C)(C)C)nc32)cc1	i	i	100*	i	33.5%*	i	-0.981	-17.0
COc1ccc(COC(=O)c2ccc(Cl)c(S(=O)(=O)N3CC(C)OC(C)C3)c2)cc1 (stereo unspecified)	i	i	25*	i	16.0%*	i	-1.01	-7.0
Cc1ccc2[nH]c3c(NCc4ccco4)ncnc3c2c1	i	i	25*	i	22.0%*	i	-1.13	-20.0
Cc1nnc(SCC(=O)c2cc(C)n(-c3ccc4c(c3)OCO4)c2C)s1	i	i	25*	-6.06*	i	21.0%*	-1.09	-11.0
CCCCOc1ncnc2c1[nH]c1ccc(F)cc12	i	i	25*	i	i	i	-0.944	-20.0
Clc1ccc(OCCN2CCN(c3ncnc4sccc34)CC2)cc1	i	i	100*	i	16.0%*	i	-1.17	-31.5
CC(C)Cc1csc(NC(=O)c2ccc(Cl)cc2)c1C(=O)O	i	i	25*	i	39.0%*	i	-0.808	-5.0
O=C(Nn1c(C2CCCCC2)nc2ccccc2c1=O)c1ccc(Cl)c([N+](=O)[O-])c1	i	i	25*	i	22.0%*	i	-1.13	-9.0
Cn1c2c(c(=O)n(C)c1=O)C(C(F)(F)F)(C(F)(F)F)N=C(c1ccc(Cl)cc1)N2	i	i	100*	i	42.0%*	i	-1.04	-32.0
SMILES	CHT block	CHT PAM	TMEM16A inh	TMEM16A act	TMEM16A reconf	TMEM16A Ca cntr	YFP-HEK293 quench	ClC-1 rat inh
Cc1ccc(C(=O)CSc2nc3ccccc3c(=O)[nH]2)cc1	i	i	100*	i	i	i	-1.04	-12.5
Cc1c(C(=O)N2CC[C@@H](N3CCC(O)CC3)[C@H](O)C2)[nH]c2ccc(Cl)cc12	i	i	i	i	x	x	x	x
COc1ccc(CCNC(=O)C2CCCN(S(=O)(=O)c3cc(C)ccc3OC)C2)cc1OC (stereo unspecified)	i	i	i	i	x	x	x	x
O=C(CSc1ncnc2c1oc1ccccc12)N1CCCc2ccccc21	i	i	100*	i	27.5%*	i	-0.796	-8.5
CCOC(=O)C1CCCN(C(=O)c2ccc3c(c2)OCCO3)C1 (stereo unspecified)	x	x	x	i	x	x	x	x
CC1CCCCC1NC(=O)c1ccc(NC2=NC3CS(=O)(=O)CC3S2)cc1 (stereo unspecified)	i	i	i	i	x	x	x	x
CCc1cc(-c2n[nH]c(=S)n2Cc2ccccc2)cs1	i	i	i	i	x	x	x	x
O=C(Nc1nc(-c2cc(Cl)sc2Cl)cs1)c1cccs1	i	i	i	i	x	x	x	x
COc1ccc(N2CCOCC2)c(NC(=O)c2ccc(Br)o2)c1	i	i	i	i	x	x	x	x
Cc1nc2ccccc2c2c1CC(C(C)(Cl)Br)O2 (stereo unspecified)	i	i	25*	i	18.0%*	i	-1.02	-20.0
CCn1c(SCC(=O)N2CCC(C)CC2)nc2c(c1=O)SCC2	i	i	i	i	x	x	x	x
